# High-throughput results as filed in PubChem.
# A selection: hits, their analogues and other compounds. The true share with any hit is near 8%.
# MCF10A rerep = A quantitative high throughput screen for small molecules that induce DNA re-replication in MCF 10a normal breast cells | MCF 10A DNA re-replication, Hoechst nuclear intensity, 48 h | Potency, µM (titrated, usually from 46.1 µM), inactives show top-dose activity, positive = re-replication, usual class: activators | actives 2.9% (n = 350,000) | AID 624296, 2012; further: % of control where 0% means no effect; nearly all actives have a fitted effect of over 50% in size
# SW480 rereplic = A quantitative high throughput screen for small molecules that induce DNA re-replication in SW480 colon adenocarcinoma cells. SW480 DNA re-replication, Hoechst DNA content imaging, 48 h. Potency, µM (series often up to 46.1 µM), for inactives: at the top dose re-replication activation, hits mostly activators. actives 1.8% (n = 340,000); further: % of control where 0% means no effect; nearly all actives have a fitted effect of over 55% in size
#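 Quantitative HTS format with DMSO vehicle controls; 48 hr drug incubation at 37 C, then 40 min Hoechst staining and scanning imager measurement at 405 nm excitation.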
# KB-3-1 cytotox = qHTS assay for MDR1-selective chemotherapeutics: Primary screen using the parental adenocarcinoma cell KB-3-1 | Potency, µM (top dose mostly 46.1 µM), hits mostly cytotoxic | AID 1347075, 2019 | actives 1.4% (n = 400,000) | KB-3-1 viability, CellTiter-Glo ATP luminescence, 72 h; further: on the % scale 0 is the no-effect control and ±100 the full control effect; nearly all actives have a fitted effect of over 60% in size
#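 Luminescent ATP read-out (CellTiter-Glo) measures survival of drug-naive KB-3-1 cells after 72 h compound exposure at 37 °C. Titration series was screened from lowest to highest concentration, with DMSO vehicle plates as background controls.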
# KB-V1 cytotox = qHTS assay for MDR1-selective chemotherapeutics: Primary screen using the drug-selected MDR subline cells KB-V1 | KB-V1 MDR cells viability, CellTiter-Glo, 72 h | Potency, µM (doses to about 46.1 µM), usual class: cytotoxic | actives 3.4% (n = 400,000); further: on the % scale 0 is the no-effect control and ±100 the full control effect; nearly all actives have a fitted effect of over 60% in size
#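 KB-V1, DMEM (no phenol red) + 10% FBS; cpd pin-transferred, titration series; 72 h, 37 degrees C; CellTiter-Glo, luminescence. Data normalized, curve-fit.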
# HT1080 IDH1KD tx = qHTS for induction of synthetic lethality in tumor cells producing 2HG: qHTS for the HT-1080-IDH1KD cell line; HT-1080 IDH1 knockdown viability, ATP luminescence, 48 h; actives 2% (n = 360,000); AID 686971, 2013; Potency, µM (series often up to 46.1 µM), without a hit: at the highest dose activity, negative = toxicity, usual class: cytotoxic;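 further: 0% = DMSO wells and -100% = cell-free medium wells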
#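 Assay cells: HT-1080 with IDH1 knockdown, 750 per well, RPMI/5% FBS. Exposure: 48 h at 37 °C following 2 h pre-incubation. Read: CellTiter-Glo luminescence; fitted concentration-response, curve class assigned.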
# HT1080-NT tox = qHTS for induction of synthetic lethality in tumor cells producing 2HG: qHTS for the HT-1080-NT fibrosarcoma cell line; HT-1080-NT fibrosarcoma viability, CellTiter-Glo ATP luminescence, 48 h; Potency, µM (series often up to 46.1 µM), for inactives: top-dose activity, negative = less viability, usual class: cytotoxic; actives 1.6% (n = 360,000); AID 686970, 2013;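 further: NT is the 2HG producing partner of a matched IDH1 knockdown line; 0% = DMSO-treated cells and -100% = media-only wells without cells; nearly all actives have a fitted effect of over 55% in size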
#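 HT-1080-NT; 750 cells/well; 5% FBS RPMI; 48 h compound, 37 degrees C; CellTiter-Glo luminescence; curve fitting and curve-class assignment.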
# An asterisk follows results filed as active; i = inactive; ? = inconclusive; / = no result shown; [ ] = dose if it differs, or a comment. The call rests on the fitted dose curve; in most records, active means well fitted curve in the direction sought with a large enough effect; inconclusive means small, poorly fitted or top-dose-only effect, or another doubt; inactive means no such curve, though single readings can be large; an effect the other way counts as inactive or inconclusive. Potency means the concentration at half of the fitted maximal effect.
SMILES,MCF10A rerep,SW480 rereplic,KB-3-1 cytotox,KB-V1 cytotox,HT1080 IDH1KD tx,HT1080-NT tox
CCOc1cc(C(=O)NN=C2CCCC2)cc(OCC)c1OCC,16µM*,?,i,i,?,?
Cc1ccc(NC(=S)NC(=O)c2ccc(F)cc2)cc1S(=O)(=O)Nc1cccc(Cl)c1,2.6µM*,3.7µM*,5.2µM*,7.3µM*,2.9µM*,6.5µM*
Cc1ccc(/C=N/NC(=O)c2ccoc2C)o1,13%,1%,i,?,15%,8%
Cc1ccccc1-c1noc(-c2ccc(N3CCCC3)c([N+](=O)[O-])c2)n1,/,/,i,i,/,/
O=C(NNC(=O)C12CC3CC(CC(C3)C1)C2)c1ccccc1O,10%,?,?,i,?,-17%
CCN(CC(=O)Nc1ccc2c(c1)OCCO2)C(=O)/C=C/c1ccc([N+](=O)[O-])cc1,21%,-2%,i,21µM*,15%,7%
Cn1c(=O)cc(OCCCC(=O)NC2CCCC2)c2ccccc21,?,-1%,i,15µM*,-27%,?
CCCC(O)(CCC)C(=O)NN(C(=O)CCl)c1ccccc1,15µM*,?,i,i,?,?
CC(C)CCN1C(=O)CCC1(C)C(=O)NC1CCCCCCC1 (stereo not drawn),7%,-5%,i,i,-4%,0%
Cc1ccc(NC(=S)N=Nc2c(O)n(C)c3ccc(S(=O)(=O)N4CCOCC4)cc23)cc1,?,9%,?,i,?,-3%
CCCCN(CC)CCNC(=O)CCn1cnc2onc(-c3ccc(F)cc3)c2c1=O,/,/,i,i,/,/
Cc1cccc(C)c1NC(=O)COC(=O)c1ccc(N2CCCC2)c([N+](=O)[O-])c1,-1%,1%,i,i,11%,8%
CCOC(=O)C1=C(N)n2c(s/c(=C\c3cccs3)c2=O)=C(C(=O)OCC)C1c1cccs1 (stereo not drawn),?,?,10µM*,13µM*,2.6µM*,?
Cc1ccc(C(C)C)c(OCc2ccc(C(=O)Nc3ccc(S(N)(=O)=O)cc3C)o2)c1,/,/,i,i,/,/
COc1ccccc1CNC(=O)C1CC2Cn3c(nc4ccccc43)C2N1C (stereo not drawn),-1%,-30%[9.22 µM],i,?,-7%,2%
CC(=O)OCC#CCSc1nnc(-c2cccc(Br)c2)o1,/,/,i,i,/,/
COc1ccc(C2CC(=O)c3cc(-c4nc(-c5cccc([N+](=O)[O-])c5)cs4)c(=O)n(-c4ccccc4N)c3C2)cc1 (stereo not drawn),/,/,i,?,/,/
C=C(Cl)COc1ccc2c(CCCC)cc(=O)oc2c1,24%,13%,i,i,-3%,-4%
Cc1ccc(NC(=O)CN(C)C(=O)Cn2ncc(Cl)c(Cl)c2=O)cc1,3.3µM*,?,?,?,21µM*,?
COc1ccccc1-c1cc(C(F)(F)F)n2ncc(S(=O)(=O)c3ccccc3)c2n1,25%,23µM*,i,i,-3%,1%
CCN(CC)S(=O)(=O)c1ccc(-c2nnc(SCC(=O)c3ccc(OC)cc3)o2)cc1,-14%,5%,i,i,0%,-2%
CCOC(=O)c1cccc(NC(=O)CSc2ncc3c(n2)-c2ccc(Cl)cc2N(Cc2ccccc2)S3(=O)=O)c1,/,/,i,i,/,/
C/C(=N/NC(=O)c1ccc(Br)o1)C(C)C,1%,0.52µM*,i,i,8%,12%
Cc1cccc(OCC(=O)Nc2cc(C)c(O)c(-c3nc4ccccc4o3)c2)c1,/,/,i,i,/,/
Cc1c(C(=S)Nc2ccccc2)cnn1-c1ccc([N+](=O)[O-])cc1,-1%,/,?,18µM*,-30%,-25%
SMILES,MCF10A rerep,SW480 rereplic,KB-3-1 cytotox,KB-V1 cytotox,HT1080 IDH1KD tx,HT1080-NT tox
O=C(NC1CCN(Cc2ccccc2)CC1)c1ccc(S(=O)(=O)NCc2ccco2)cc1,?,18%,?,?,-19%,-9%
O=C(/C=C/c1cccc(Cl)c1)c1nc2ccccc2[nH]1,?,?,?,i,?,?
O=C(CCS(=O)(=O)Cc1ccccc1)Nc1ncc([N+](=O)[O-])s1,?,23µM*,i,i,18µM*,-8%
O=C(CSc1ncc(S(=O)(=O)c2ccc(Cl)cc2)c(=O)[nH]1)Nc1ccc2c(c1)OCCO2,/,/,i,i,/,/
CC(C)C[C@H]1CN([C@@H](Cc2ccccc2)CN2CCC[C@@H]2CN2C(=O)C(=O)NC[C@@H]2Cc2ccc(O)cc2)C(=O)C(=O)N1CC1CCCCCC1,/,/,i,i,?,?
Cc1cc(N(C)C)cc(C)c1/C=C/c1cc[n+](C)c2ccccc12,/,/,4.6µM*,i,/,/
COc1ccc(C)c2sc(NC(=O)c3ccc(S(=O)(=O)N(C)C)cc3)nc12,/,/,i,i,/,/
CCn1ncc(Cl)c1C(=O)NC(=S)Nc1ccccc1Br,17%,0%,?,16µM*,0%,1%
Nc1ncnc(N2CCc3ccccc32)c1[N+](=O)[O-],8%,3%,?,13µM*,6%,-5%
CC1CCC(O)C/C1=C\C=C1/CCCC2(C)C1CCC2C(C)/C=C/C(C)C(C)C (stereo not drawn),21µM*,?,/,/,/,/
COc1ccc(Cl)cc1NC(=O)c1cccc([N+](=O)[O-])c1O,?,-3%,12µM*,21µM*,?,?
Cc1cccc(NC(=O)C(NS(=O)(=O)c2cccc3nsnc23)c2ccccc2)c1C (stereo not drawn),/,/,i,i,/,/
O=C(Nc1ccc2nn(-c3ccccc3)nc2c1)c1ccc(-c2cccc(Cl)c2)o1,/,/,i,i,/,/
COc1ccc(NC(=O)CN(C)CC(=O)c2c(C)[nH]c3ccccc23)cc1,?,-4%,i,7.3µM*,-4%,-2%
CCc1ccc(CN2C(=O)CCC2(C)C(=O)NC2CCCC2)cc1 (stereo not drawn),-9%,2%,i,21µM*,5%,4%
